Test results reported in PubChem BioAssay.
Calls of active or inactive are those of the source. Unless noted, no rule for the calls is given here.

How the values were obtained:
[1] = test system: Wnt5a (protein binding on small-molecule microarray); experiment: small molecules binding Wnt5a protein – biophysical, small-molecule microarray, 635/667 nm fluorescence, primary screen (AID 1142); settings: 635 nm fluorescence, higher = more signal;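 also: fluorescence read at 667 nm with signal to noise per printed feature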
[2] = ATP-based viability of Huh7 replicon cells – cell-based, CellTiter-Glo luminescence, basal, 48 h, cytotoxicity control for HCV replication inhibitor project, primary screen (AID 1143); settings: higher = more signal, called active from +8 up or from −8 down;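 also: Huh7 hepatoma cells carrying a hepatitis C replication reporter with no stimulus; test concentration not given here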
[3] = Pseudomonas biofilm growth suppression – PAO1 strain, BacTiter-Glo luminescence, LB-PBS, primary screen (AID 1144); settings: P. aeruginosa PAO1 biofilm, 12 h, higher = more signal
[4] = basal CRE-LacZ reporter activity in PC12 – cell-based, unstimulated, primary screen (AID 1145); settings: no forskolin, luminescence, 4.5 h, higher = more signal, called active from +8 up or from −8 down
[5] = forskolin-driven CRE-LacZ activity in PC12 – cell-based, CRE-LacZ reporter, forskolin-stimulated, primary screen (AID 1146); settings: luminescence, 4.5 h, higher = more signal, called active from +8 up or from −8 down;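 also: PC12 cells with 6xCRE LacZ reporter stimulated by forskolin 10 µM; beta-galactosidase reporter signal reflecting CREB driven transcription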
[6] = molecular target: Streptavidin (Streptomyces avidinii) (UniProt P22629); experiment: compounds binding control protein streptavidin – biophysical, small-molecule microarray, 635/667 nm fluorescence, artefact control for SMM compound annotation, primary screen (AID 1147); settings: higher = more signal;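 also: signal reflects streptavidin binding to arrayed compounds as a control protein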
Sequence of Streptavidin (Streptomyces avidinii) (P22629 whole entry, looked up): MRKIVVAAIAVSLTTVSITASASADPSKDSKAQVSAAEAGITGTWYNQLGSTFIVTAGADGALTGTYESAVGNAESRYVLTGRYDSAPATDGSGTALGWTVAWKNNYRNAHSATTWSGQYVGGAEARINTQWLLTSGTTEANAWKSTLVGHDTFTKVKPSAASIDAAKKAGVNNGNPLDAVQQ

[7] = probe aInhba binding on compound microarray – biochemical, small-molecule microarray, 635/667 nm fluorescence, primary screen (AID 1148); settings: higher = more signal;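 also: score merges 667nm spot fluorescence with signal-to-noise for antibody binding to printed compounds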
Torsin-1A (Homo sapiens) [8] = molecular target: Torsin-1A (Homo sapiens) (UniProt O14656); experiment: TOR1A wild-type binding on microarray – cell lysate, small-molecule microarray, lysate, 635/667 nm, primary screen (AID 1149); settings: COS7 hTOR1A-WT lysate, 635 nm fluorescence, higher = more signal
Sequence of Torsin-1A (Homo sapiens) (O14656 whole entry, looked up): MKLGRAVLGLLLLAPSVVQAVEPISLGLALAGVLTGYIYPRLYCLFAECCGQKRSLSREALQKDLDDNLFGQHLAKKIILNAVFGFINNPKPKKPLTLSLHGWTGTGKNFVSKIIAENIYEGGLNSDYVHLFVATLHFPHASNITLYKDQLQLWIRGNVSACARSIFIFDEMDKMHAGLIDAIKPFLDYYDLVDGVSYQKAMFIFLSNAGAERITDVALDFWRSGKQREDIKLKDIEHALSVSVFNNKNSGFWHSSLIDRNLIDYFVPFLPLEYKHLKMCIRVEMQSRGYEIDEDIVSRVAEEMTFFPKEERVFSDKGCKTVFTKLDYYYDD

Torsin-1A (Homo sapiens) [9] = molecular target: Torsin-1A (Homo sapiens) (UniProt O14656); experiment: torsin A mutant lysate binding on microarrays – cell lysate, small-molecule microarray, COS7 lysate, 635/667 nm fluorescence, primary screen (AID 1150); settings: COS7 hTOR1A mutant lysate, 635 nm fluorescence, higher = more signal;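 also: score pools 667 nm emission and signal to noise measuring lysate protein binding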
[10] = test system: Sonic hedgehog protein (Shh); experiment: Sonic hedgehog microarray binding compounds – biochemical, small-molecule microarray, 635/667 nm fluorescence, primary screen (AID 1151); settings: 635 nm fluorescence, higher = more signal;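 also: Shh protein binding to compounds spotted on small-molecule microarray slides; score combines spot fluorescence intensity with signal-to-noise across triplicate slides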
[11] = optical density shifts of acrAB sulA E. coli – strain DRC41, OD650, 48 h, E. coli filamentation inducer project, primary screen (AID 1152); settings: higher = more signal, called active from +8 up or from −8 down;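 also: E. coli MC1000 strain DRC41 lacking acrAB efflux pump and sulA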
[12] = probe aLefty1 binding on compound microarray – biochemical, small-molecule microarray, 635/667 nm fluorescence, primary screen (AID 1153); settings: higher = more signal;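 also: score merges spot fluorescence with signal-to-noise ratio from the scanned slide images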
[13] = plasmodial surface anion channel blockers, osmotic lysis – cell-based, P. falciparum Indochina, OD700, 1 h, primary screen (AID 1154); settings: P. falciparum Indochina infected RBC osmotic lysis, higher = more signal, called active from +8 up or from −8 down
[14] = plasmodial surface anion channel blockers, osmotic lysis – cell-based, P. falciparum Indochina, OD700, 2 h, primary screen (AID 1155);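 also: lysis reports solute entry through the parasite surface anion channel PSAC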; settings: P. falciparum Indochina infected erythrocytes, higher = more signal, called active from +8 up or from −8 down
[15] = changes in parasitized red cell lysis, either direction – P. falciparum Indochina, OD700, 3 h, PSAC antagonist project, primary screen (AID 1156); settings: P. falciparum-infected erythrocytes, osmotic lysis, higher = more signal, called active from +8 up or from −8 down
[16] = plasmodial surface anion channel blockers, osmotic lysis – cell-based, P. falciparum Indochina, OD700, 18 h, primary screen (AID 1157); settings: P. falciparum Indochina infected erythrocytes, osmotic lysis OD700, 18 h; higher = more signal, called active from +8 up or from −8 down
[17] = S6 kinase pathway phospho-S6 level changes – cell-based, A549, cytoblot, luminescence, serum-stimulated, primary screen (AID 1158); settings: 5 h, higher = more signal;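 also: serum-stimulated A549 lung adenocarcinoma cells; signal is phosphorylated S6 detected by cytoblot immunostaining with HRP secondary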
[18] = molecular target: NADPH oxidase 2 (Homo sapiens) (UniProt P04839); experiment: compounds shifting NOX2 Amplex Red fluorescence – cell-based, HEK293-NOX2, PMA-stimulated, NOX inhibitor project, primary screen (AID 1159); settings: 45 min, higher = more signal, called active from +8 up or from −8 down; also: test concentration not given here
Sequence of NADPH oxidase 2 (Homo sapiens) (P04839 whole entry, looked up): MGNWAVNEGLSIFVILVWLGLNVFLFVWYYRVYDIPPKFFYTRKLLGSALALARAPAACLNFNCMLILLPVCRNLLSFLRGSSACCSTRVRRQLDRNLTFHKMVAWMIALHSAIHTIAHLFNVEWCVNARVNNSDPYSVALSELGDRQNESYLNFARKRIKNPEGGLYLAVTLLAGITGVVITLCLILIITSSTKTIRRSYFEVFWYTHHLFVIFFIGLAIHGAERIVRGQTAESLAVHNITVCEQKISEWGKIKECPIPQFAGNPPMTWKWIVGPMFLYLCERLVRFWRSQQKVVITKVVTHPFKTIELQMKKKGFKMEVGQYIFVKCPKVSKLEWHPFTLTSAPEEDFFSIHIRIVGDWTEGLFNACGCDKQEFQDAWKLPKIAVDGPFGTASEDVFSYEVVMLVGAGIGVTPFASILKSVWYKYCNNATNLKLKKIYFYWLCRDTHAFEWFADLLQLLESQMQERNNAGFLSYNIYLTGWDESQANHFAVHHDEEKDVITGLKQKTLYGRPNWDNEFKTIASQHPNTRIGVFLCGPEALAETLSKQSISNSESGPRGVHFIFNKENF

[19] = molecular target: NADPH oxidase 4 (Homo sapiens) (UniProt Q9NPH5); experiment: compounds shifting NOX4 Amplex Red fluorescence – cell-based, HEK293-NOX4, tetracycline-induced, NOX inhibitor project, primary screen (AID 1160); settings: HEK293-NOX4, Amplex Red H2O2 fluorescence, 45 min; higher = more signal, called active from +8 up or from −8 down
Sequence of NADPH oxidase 4 (Homo sapiens) (Q9NPH5 whole entry, looked up): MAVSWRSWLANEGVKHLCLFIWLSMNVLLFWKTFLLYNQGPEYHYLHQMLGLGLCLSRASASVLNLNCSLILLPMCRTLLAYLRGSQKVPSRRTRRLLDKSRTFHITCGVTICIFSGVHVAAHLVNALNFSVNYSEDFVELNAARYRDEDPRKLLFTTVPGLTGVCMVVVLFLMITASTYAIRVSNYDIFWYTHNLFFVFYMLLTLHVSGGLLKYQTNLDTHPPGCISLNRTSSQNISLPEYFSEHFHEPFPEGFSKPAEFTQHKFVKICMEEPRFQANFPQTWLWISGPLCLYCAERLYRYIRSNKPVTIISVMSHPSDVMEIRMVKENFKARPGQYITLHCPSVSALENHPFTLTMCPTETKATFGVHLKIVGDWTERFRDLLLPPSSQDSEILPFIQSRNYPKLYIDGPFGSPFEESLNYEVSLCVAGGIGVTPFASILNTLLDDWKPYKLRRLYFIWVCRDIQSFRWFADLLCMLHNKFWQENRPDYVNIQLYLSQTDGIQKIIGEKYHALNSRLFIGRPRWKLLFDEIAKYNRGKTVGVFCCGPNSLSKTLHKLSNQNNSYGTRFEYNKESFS

[20] = molecular target: NADPH oxidase 5 (Homo sapiens) (UniProt Q96PH1); experiment: compounds shifting NOX5 Amplex Red fluorescence – cell-based, HEK293-NOX5, NOX inhibitor project, primary screen (AID 1161); settings: HEK293-NOX5, ionomycin, 45 min, higher = more signal
Sequence of NADPH oxidase 5 (Homo sapiens) (Q96PH1 whole entry, looked up): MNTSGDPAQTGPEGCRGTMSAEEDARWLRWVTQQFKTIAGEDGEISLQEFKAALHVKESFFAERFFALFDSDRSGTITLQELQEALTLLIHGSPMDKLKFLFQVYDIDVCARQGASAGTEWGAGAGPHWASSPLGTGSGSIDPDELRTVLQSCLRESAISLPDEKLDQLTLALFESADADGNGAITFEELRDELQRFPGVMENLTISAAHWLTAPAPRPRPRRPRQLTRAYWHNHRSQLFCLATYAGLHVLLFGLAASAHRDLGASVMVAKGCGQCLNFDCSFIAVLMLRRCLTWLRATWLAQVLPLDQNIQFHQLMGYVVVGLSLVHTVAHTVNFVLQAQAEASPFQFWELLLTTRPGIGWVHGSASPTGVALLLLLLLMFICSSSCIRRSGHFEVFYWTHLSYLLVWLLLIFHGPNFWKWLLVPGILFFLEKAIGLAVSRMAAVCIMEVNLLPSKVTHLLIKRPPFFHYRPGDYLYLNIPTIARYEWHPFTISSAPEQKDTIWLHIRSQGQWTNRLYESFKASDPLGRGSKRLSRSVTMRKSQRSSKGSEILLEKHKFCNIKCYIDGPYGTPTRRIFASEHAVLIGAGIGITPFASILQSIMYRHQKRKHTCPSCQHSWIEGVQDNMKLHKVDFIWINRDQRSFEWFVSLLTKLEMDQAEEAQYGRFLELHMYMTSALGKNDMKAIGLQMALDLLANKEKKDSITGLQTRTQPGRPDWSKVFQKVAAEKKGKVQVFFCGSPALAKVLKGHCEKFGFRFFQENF

SMILES	composite z-score [1]	z-score [2]	z-score [3]	z-score [4]	z-score [5]	composite z-score [6]	composite z-score [7]	composite z-score (Torsin-1A (Homo sapiens) [8])	composite z-score (Torsin-1A (Homo sapiens) [9])	composite z-score [10]	z-score [11]	composite z-score [12]	z-score [13]	z-score [14]	z-score [15]	z-score [16]	z-score [17]	z-score [18]	z-score [19]	z-score [20]
[N-]=[N+]=NCc1ccccc1C[C@]1(C(=O)NCC(O)CO)N=C(c2ccc(OCCCO)cc2)O[C@H]1c1ccccc1CN=[N+]=[N-] (stereo not given in full)	0.493	-4.68 (inactive)	-0.998 (inactive)	0.447 (inactive)	-1.32 (inactive)	0.661	0.404	0.408	1.09	-0.881	-0.0074 (inactive)	0.865	19.3 (active)	2.49 (inactive)	1.81 (inactive)	-0.481 (inactive)	1.67	-1.97 (inactive)	-2.19 (inactive)	-1.41
C[n+]1ccc(CCCO)cc1	0.749	-0.0513 (inactive)	-0.601 (inactive)	0.182 (inactive)	0.58 (inactive)	-0.902	0.196	-0.653	-0.0965	2.16	-0.885 (inactive)	0.33	0.599 (inactive)	-0.0234 (inactive)	1.87 (inactive)	0.131 (inactive)	-0.283	0.176 (inactive)	-0.435 (inactive)	-1.72
NC(=O)NCC#Cc1ccc2c(c1)[C@]1(C(=O)N2)[C@H](C(=O)Nc2nc3ccccc3s2)[C@H]2C(=O)O[C@H](c3ccccc3)[C@H](c3ccccc3)N2[C@@H]1c1ccc(O)cc1	0.236	0.0524 (inactive)	0.688 (inactive)	-1.15 (inactive)	-1.58 (inactive)	2.27	0.806	0.171	-0.216	0.922	0.996 (inactive)	0.315	2.92 (inactive)	2.35 (inactive)	0.962 (inactive)	1.19 (inactive)	-0.0609	-0.23 (inactive)	-1.27 (inactive)	0.16
COCCOC(=O)N1C(=O)[C@@]2(c3cc(C#CC4(O)CCCCCC4)ccc31)[C@H](C(=O)N1CCCCCCC1)[C@H]1C(=O)O[C@H](c3ccccc3)[C@H](c3ccccc3)N1[C@@H]2c1ccc(OCCO)cc1	1.19	-3.66 (inactive)	0.629 (inactive)	0.623 (inactive)	-0.532 (inactive)	2.63	1.85	1.25	1.8	2.17	1.08 (inactive)	2.64	5.11 (inactive)	2.64 (inactive)	0.539 (inactive)	1.27 (inactive)	-0.108	0.738 (inactive)	0.507 (inactive)	1.36
COc1ccc(NN2C(C(O)c3ccco3)C=CC3C(=O)N(C4CCCCC4)C(=O)C32)cc1 (stereo not given)	0.495	-0.829 (inactive)	-0.522 (inactive)	0.323 (inactive)	0.565 (inactive)	0.965	0.0471	0.95	1.1	1.28	-0.636 (inactive)	0.364	2.54 (inactive)	0.143 (inactive)	0.546 (inactive)	0.0933 (inactive)	-0.686	-0.19 (inactive)	-0.842 (inactive)	-1.1
C[N+](C)(C)CCCC[C@@H]1NC(=O)[C@@H]2C[C@H](C(=O)O)[C@H](c3ccc(O)cc3)N2C1=O	-0.535	0.462 (inactive)	-0.771 (inactive)	0.0043 (inactive)	0.563 (inactive)	-1.08	-0.103	-1.07	-0.909	-0.0334	-0.105 (inactive)	-0.248	0.277 (inactive)	0.156 (inactive)	-0.0003 (inactive)	0.0583 (inactive)	0.423	-0.0831 (inactive)	-0.223 (inactive)	0.903
C=C(COC)/C(=C/C[C@@H](OC(=O)c1ccncc1)c1ccc(OCCO)cc1)c1cnc2ccccc2c1	0.884	-3.25 (inactive)	-1.28 (inactive)	7.95 (inactive)	0.34 (inactive)	2.13	0.0419	0.77	0.327	2.09	0.634 (inactive)	0.497	23.1 (active)	5.56 (inactive)	1.59 (inactive)	1.19 (inactive)	-0.0567	-1.17 (inactive)	-0.596 (inactive)	-1.84
CC(C)(C)OC(=O)CC[C@@]1(C(=O)O)N=C(c2ccc(OCCCO)cc2)O[C@@H]1c1ccccc1	-0.181	-0.97 (inactive)	-0.335 (inactive)	-0.94 (inactive)	-0.374 (inactive)	0.0425	0.0154	0.961	0.694	-0.736	0.0442 (inactive)	0.284	6.52 (inactive)	0.0947 (inactive)	-0.819 (inactive)	0.0734 (inactive)	-0.407	0.104 (inactive)	1.27 (inactive)	0.548
